Test results from PubChem BioAssay (EPA / NIEHS).
Inconclusive results are not listed. Calls of active or inactive are those of the source. How the source made its calls, unless noted: active means hit-call score of the fitted dose curve at least 0.9, where 1 is the maximum; inactive means score below 0.9.

Tests used:
[1] = read-out: Monocyte Chemoattractant Protein-1 (MCP1), CCL2 (gene 6347); test: BSK_LPS_MCP1: BioMAP Diversity Plus: LPS Assay for Monocyte Chemoattractant Protein-1 (MCP1) Biomarker Activity (AID 2283081); conditions: primary human HUVEC with PBMC; actives raise or lower the signal;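 on AC50: secreted MCP-1 protein quantified by ELISA in culture supernatant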
Summary of the method: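 Human endothelial–PBMC co-cultures were dosed with chemical, then LPS-driven MCP-1 levels were quantified by ELISA at 24 h. Activity in either direction was fitted versus DMSO negative control.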

[2] = BSK_LPS_PGE2: BioMAP Diversity Plus: LPS Assay for Prostaglandin E2 (PGE2) Biomarker Activity (AID 2283082); conditions: primary human HUVEC with PBMC; actives raise or lower the signal;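 on AC50: secreted prostaglandin E2 measured by ELISA in LPS-stimulated co-culture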
Summary of the method: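 ELISA read-out of PGE2 from human umbilical vein endothelial cells co-cultured with peripheral blood mononuclear cells under LPS, 24 h post-dose. Gain or loss of signal scored relative to DMSO baseline.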

[3] = read-out: Macrophage colony-stimulating factor (MCSF), CSF1 (gene 1435); test: BSK_LPS_MCSF: BioMAP Diversity Plus: LPS Assay for Macrophage colony-stimulating factor (MCSF) Biomarker Activity (AID 2283083); conditions: primary human HUVEC with PBMC; actives raise or lower the signal
Summary of the method: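 ELISA readout of M-CSF after 24 h compound exposure in a human endothelial/PBMC co-culture. Activity, in either direction, is fitted relative to DMSO vehicle.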

[4] = read-out: Tissue Factor, F3 (gene 2152); test: BSK_LPS_TissueFactor: BioMAP Diversity Plus: LPS Assay for Tissue Factor Biomarker Activity (AID 2283084); conditions: primary human HUVEC with PBMC; actives raise or lower the signal
Summary of the method: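 ELISA signal for cell-surface Tissue Factor (CD142) was read 24 h after compound dosing of an LPS-stimulated human endothelial–PBMC primary co-culture. Gain or loss of signal was scored relative to DMSO.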

[5] = read-out: Tumor necrosis factor (Homo sapiens) (UniProt P01375); test: BSK_LPS_TNFa: BioMAP Diversity Plus: LPS Assay for Tumour Necrosis Factor alpha (TNFa) Biomarker Activity (AID 2283085); conditions: primary human HUVEC with PBMC; actives raise or lower the signal;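 on AC50: TNFa protein level quantified by ELISA in the co-culture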
Summary of the method: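 HUVEC/PBMC co-culture, LPS-stimulated; 24 h post-dose; TNFa by ELISA; gain or loss of signal fitted bidirectionally vs DMSO baseline.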

[6] = read-out: Vascular cell adhesion molecule 1 (VCAM1), VCAM1 (gene 7412); test: BSK_LPS_VCAM1: BioMAP Diversity Plus: LPS Assay for Vascular cell adhesion molecule 1 (VCAM1) Biomarker Activity (AID 2283086); conditions: primary human HUVEC with PBMC; actives raise or lower the signal
Summary of the method: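 ELISA read-out of VCAM-1 at 24 h post-dosing in an LPS-driven HUVEC/PBMC primary human co-culture; gain or loss of signal fitted bidirectionally against DMSO baseline. Cytotoxicity tracked in parallel cultures by SRB total-protein staining.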

[7] = read-out: CD40, CD40 (gene 958); test: BSK_SAg_CD40: BioMAP Diversity Plus: SAg Assay for CD40 Biomarker Activity (AID 2283088); conditions: primary human HUVEC with PBMC; actives raise or lower the signal
Summary of the method: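 Compounds were dosed onto a human primary endothelial–PBMC co-culture, and after 24 h CD40 was quantified by ELISA using a fluorescence signal. Activity in either direction was fitted relative to DMSO.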

[8] = read-out: CD69, CD69 (gene 969); test: BSK_SAg_CD69: BioMAP Diversity Plus: SAg Assay for CD69 Biomarker Activity (AID 2283089); conditions: primary human HUVEC with PBMC; actives raise or lower the signal;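 on AC50: cell surface CD69 protein quantified by ELISA with fluorescence detection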
Summary of the method: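 Values derive from bidirectional fitting relative to DMSO vehicle. Cells: umbilical vein endothelium plus peripheral blood mononuclear cells, treated 24 h before fluorescent ELISA for CD69.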

[9] = read-out: Monocyte Chemoattractant Protein-1 (MCP1), CCL2 (gene 6347); test: BSK_SAg_MCP1: BioMAP Diversity Plus: SAg Assay for Monocyte Chemoattractant Protein-1 (MCP1) Biomarker Activity (AID 2283090); conditions: primary human HUVEC with PBMC; actives raise or lower the signal
Summary of the method: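 Values derive from bidirectional fitting of ELISA-measured MCP1 against DMSO controls. Readings were taken 24 h after dosing human vascular endothelial cells co-cultured with peripheral blood mononuclear cells under superantigen stimulation.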

[10] = read-out: E-selectin (Homo sapiens) (UniProt P16581); test: BSK_SAg_Eselectin: BioMAP Diversity Plus: SAg Assay for Eselectin Biomarker Activity (AID 2283091); conditions: primary human HUVEC with PBMC; actives raise or lower the signal
Summary of the method: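 Co-culture: HUVEC + PBMC. Dose compound; 24 h. ELISA for E-selectin. Bidirectional fit vs DMSO.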

[11] = read-out: Monokine induced gamma interferon (MIG), CXCL9 (gene 4283); test: BSK_SAg_MIG: BioMAP Diversity Plus: SAg Assay for Monokine induced gamma interferon (MIG) Biomarker Activity (AID 2283092); conditions: primary human HUVEC with PBMC; actives raise or lower the signal
Summary of the method: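 Values reflect bidirectional fitting of ELISA-measured MIG against DMSO vehicle, taken 24 h after dosing of a co-culture of human umbilical vein endothelial cells and peripheral blood mononuclear cells.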

[12] = BSK_SAg_PBMCCytotoxicity: PBMC Cytotoxicity Assessment in the BioMAP Diversity Plus: SAg Assay (AID 2283093); conditions: primary human HUVEC with PBMC;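 further: fitted both ways against DMSO so a hit may be loss or gain of signal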;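 on AC50: PBMC superantigen activated with SEB plus TSST-1 one hour after compound addition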
Summary of the method: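 PBMC viability by Alamar Blue reduction, fluorescence read at 546/580 nm after 6 h dye exposure. Cells were dosed 1 h before SEB plus TSST-1 activation (20 ng/mL final each), then held 90 h; endothelial/PBMC human co-culture.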

[13] = read-out: Interleukin-8 (IL8), CXCL8 (gene 3576); test: BSK_SAg_IL8: BioMAP Diversity Plus: SAg Assay for Interleukin-8 (IL8) Biomarker Activity (AID 2283094); conditions: primary human HUVEC with PBMC; actives raise or lower the signal
Summary of the method: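 HUVEC/PBMC co-culture, 24 h post-dose; IL-8 by ELISA. Gain or loss of signal fitted bidirectionally vs DMSO baseline.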

[14] = BSK_SAg_Proliferation: Cell Proliferation Assessment in the BioMAP Diversity Plus: SAg Assay (AID 2283095); conditions: primary human HUVEC with PBMC;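 further: relative cell number as total protein by SRB absorbance in sub-confluent culture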
Summary of the method: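 HUVEC/PBMC co-culture, 96-well. TCA-fixed (10%), 0.1% SRB stain, A560 at 96 h. Protein content used as viability readout; bidirectional fitting vs DMSO control.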

[15] = BSK_SAg_SRB: Viability Assessment in the BioMAP Diversity Plus: SAg Assay (AID 2283096); conditions: primary human HUVEC with PBMC;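 further: cells read one day after compound addition; hits may be either gain or loss of signal compared with DMSO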
Summary of the method: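 Compounds were added to a human vascular co-culture of umbilical vein endothelium and PBMC. After 24 h, parallel cultures were fixed with 10% TCA, stained with 0.1% sulforhodamine B and read at 560 nm. Gain or loss of signal was fitted relative to DMSO.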

[16] = target: human CYP2B6, CYP2B6 (gene 1555) (UniProt P20813); test: NVS_ADME_hCYP2B6: NovaScreen (NVS) CYP450-related Enzyme Activity (ADME) Assay for human CYP2B6 (AID 2283101; active means hit-call score of the fitted dose curve at least 0.9, where 1 is the maximum)
Summary of the method: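 Compounds were first screened in duplicate at 10 uM against recombinant enzyme, with the fluorescent product measured after 1 hour. Active compounds were retested over a concentration series. Loss of fluorescence versus acetonitrile control was scored as reduced enzyme activity.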

[17] = target: human CYP2C9, CYP2C9 (gene 1559) (UniProt P11712); test: NVS_ADME_hCYP2C9: NovaScreen (NVS) CYP450-related Enzyme Activity (ADME) Assay for human CYP2C9 (AID 2283108; active means hit-call score of the fitted dose curve at least 0.9, where 1 is the maximum)
Summary of the method: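 Recombinant human CYP2C9 expressed in SF9 cells, fluorogenic substrate, fluorescence read 0.75 h after dosing. Chemicals first run in duplicate at 10 uM, with actives followed in concentration series; loss of signal versus acetonitrile baseline.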

[18] = target: human CYP2D6, CYP2D6 (gene 1565) (UniProt P10635); test: NVS_ADME_hCYP2D6: NovaScreen (NVS) CYP450-related Enzyme Activity (ADME) Assay for human CYP2D6 (AID 2283107; active means hit-call score of the fitted dose curve at least 0.9, where 1 is the maximum)
Summary of the method: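 Insect-cell recombinant enzyme + fluorogenic substrate, cell-free; 1 h incubation; fluorescence intensity readout. Acetonitrile = neg. ctrl/baseline. Single-point 10 uM, duplicate; follow-up concentration series.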

[19] = read-out: CD38, CD38 (gene 952); test: BSK_SAg_CD38: BioMAP Diversity Plus: SAg Assay for CD38 Biomarker Activity (AID 2283087); conditions: primary human HUVEC with PBMC; actives raise or lower the signal
Summary of the method: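 Measures CD38 on a human endothelial/PBMC co-culture driven by SEB and TSST-1, 24 h after compound exposure, using ELISA with fluorescence detection; DMSO defines baseline for bidirectional curve fitting.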

[20] = target: human CYP19A1, CYP19A1 (gene 1588) (UniProt P11511); test: NVS_ADME_hCYP19A1: NovaScreen (NVS) CYP450-related Enzyme Activity (ADME) Assay for human CYP19A1 (AID 2283098; active means hit-call score of the fitted dose curve at least 0.9, where 1 is the maximum)
Summary of the method: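 Fluorescence intensity read-out; activity taken as signal loss relative to acetonitrile vehicle. Extracted enzyme, specific substrate, no cells, 0.5 h exposure. Duplicate single-point screen at 10 uM, then concentration–response follow-up for actives.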

Measured: AC50

Chain of Tumor necrosis factor (Homo sapiens) (P01375 whole entry, looked up): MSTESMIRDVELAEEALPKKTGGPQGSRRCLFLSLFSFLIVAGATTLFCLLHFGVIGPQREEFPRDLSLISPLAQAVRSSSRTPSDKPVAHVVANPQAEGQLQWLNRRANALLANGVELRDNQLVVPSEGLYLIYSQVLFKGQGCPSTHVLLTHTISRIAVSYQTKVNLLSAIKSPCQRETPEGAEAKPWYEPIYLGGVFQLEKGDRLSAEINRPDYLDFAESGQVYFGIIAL
Chain of human CYP2C9, CYP2C9 (gene 1559) (P11712 whole entry, looked up): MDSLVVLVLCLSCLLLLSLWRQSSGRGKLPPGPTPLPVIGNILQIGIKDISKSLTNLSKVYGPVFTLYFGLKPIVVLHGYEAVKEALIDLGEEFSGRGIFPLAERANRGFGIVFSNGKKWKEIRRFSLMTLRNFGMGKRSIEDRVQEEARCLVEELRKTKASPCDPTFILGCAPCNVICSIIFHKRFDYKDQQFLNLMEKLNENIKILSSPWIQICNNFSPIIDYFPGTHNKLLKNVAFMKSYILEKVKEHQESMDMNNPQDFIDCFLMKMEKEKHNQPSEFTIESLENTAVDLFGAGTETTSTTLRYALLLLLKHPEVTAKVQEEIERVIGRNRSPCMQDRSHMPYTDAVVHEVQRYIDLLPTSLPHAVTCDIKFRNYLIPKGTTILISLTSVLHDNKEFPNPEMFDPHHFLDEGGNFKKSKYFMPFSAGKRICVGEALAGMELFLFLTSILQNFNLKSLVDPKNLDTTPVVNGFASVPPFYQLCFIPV
Chain of E-selectin (Homo sapiens) (P16581 whole entry, looked up): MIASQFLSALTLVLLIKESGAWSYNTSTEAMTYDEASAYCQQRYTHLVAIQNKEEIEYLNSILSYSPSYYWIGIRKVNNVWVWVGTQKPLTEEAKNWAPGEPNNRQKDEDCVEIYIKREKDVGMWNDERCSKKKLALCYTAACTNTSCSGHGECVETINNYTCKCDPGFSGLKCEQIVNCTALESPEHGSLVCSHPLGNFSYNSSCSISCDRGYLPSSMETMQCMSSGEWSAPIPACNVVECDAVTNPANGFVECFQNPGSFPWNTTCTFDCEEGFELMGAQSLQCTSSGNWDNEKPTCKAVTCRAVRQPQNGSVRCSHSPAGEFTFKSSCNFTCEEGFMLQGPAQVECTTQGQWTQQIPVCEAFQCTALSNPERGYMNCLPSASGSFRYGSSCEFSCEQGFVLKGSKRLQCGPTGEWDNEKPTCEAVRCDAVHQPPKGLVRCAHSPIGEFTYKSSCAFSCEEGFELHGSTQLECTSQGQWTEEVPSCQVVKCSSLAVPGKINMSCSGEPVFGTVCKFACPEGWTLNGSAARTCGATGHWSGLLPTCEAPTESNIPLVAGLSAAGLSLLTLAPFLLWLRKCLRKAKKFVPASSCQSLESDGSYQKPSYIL
Chain of human CYP2B6, CYP2B6 (gene 1555) (P20813 whole entry, looked up): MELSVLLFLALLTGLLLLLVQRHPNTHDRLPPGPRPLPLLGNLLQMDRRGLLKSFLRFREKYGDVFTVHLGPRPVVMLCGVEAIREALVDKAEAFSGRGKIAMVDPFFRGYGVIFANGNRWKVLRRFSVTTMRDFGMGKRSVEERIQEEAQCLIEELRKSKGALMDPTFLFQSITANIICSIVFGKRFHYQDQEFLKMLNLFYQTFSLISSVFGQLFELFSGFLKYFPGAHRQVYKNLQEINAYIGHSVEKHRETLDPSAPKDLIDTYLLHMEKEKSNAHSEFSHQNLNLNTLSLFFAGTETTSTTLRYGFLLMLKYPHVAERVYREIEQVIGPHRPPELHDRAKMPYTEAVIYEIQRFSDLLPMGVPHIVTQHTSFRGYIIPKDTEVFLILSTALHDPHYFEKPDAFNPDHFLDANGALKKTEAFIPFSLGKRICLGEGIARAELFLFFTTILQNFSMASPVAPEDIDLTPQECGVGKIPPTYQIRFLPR
Chain of human CYP19A1, CYP19A1 (gene 1588) (P11511 whole entry, looked up): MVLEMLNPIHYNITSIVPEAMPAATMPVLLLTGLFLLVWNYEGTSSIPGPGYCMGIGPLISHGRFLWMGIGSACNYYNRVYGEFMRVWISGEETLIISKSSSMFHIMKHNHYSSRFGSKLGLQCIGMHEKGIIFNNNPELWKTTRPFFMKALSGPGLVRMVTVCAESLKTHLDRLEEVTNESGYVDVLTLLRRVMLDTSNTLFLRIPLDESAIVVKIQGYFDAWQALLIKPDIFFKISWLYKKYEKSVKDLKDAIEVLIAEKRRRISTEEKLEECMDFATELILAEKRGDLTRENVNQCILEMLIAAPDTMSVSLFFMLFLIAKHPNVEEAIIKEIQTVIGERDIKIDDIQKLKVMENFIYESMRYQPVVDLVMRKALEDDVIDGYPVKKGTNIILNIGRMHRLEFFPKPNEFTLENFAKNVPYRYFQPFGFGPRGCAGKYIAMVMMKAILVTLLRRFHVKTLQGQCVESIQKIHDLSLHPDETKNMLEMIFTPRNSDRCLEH
Chain of human CYP2D6, CYP2D6 (gene 1565) (P10635 whole entry, looked up): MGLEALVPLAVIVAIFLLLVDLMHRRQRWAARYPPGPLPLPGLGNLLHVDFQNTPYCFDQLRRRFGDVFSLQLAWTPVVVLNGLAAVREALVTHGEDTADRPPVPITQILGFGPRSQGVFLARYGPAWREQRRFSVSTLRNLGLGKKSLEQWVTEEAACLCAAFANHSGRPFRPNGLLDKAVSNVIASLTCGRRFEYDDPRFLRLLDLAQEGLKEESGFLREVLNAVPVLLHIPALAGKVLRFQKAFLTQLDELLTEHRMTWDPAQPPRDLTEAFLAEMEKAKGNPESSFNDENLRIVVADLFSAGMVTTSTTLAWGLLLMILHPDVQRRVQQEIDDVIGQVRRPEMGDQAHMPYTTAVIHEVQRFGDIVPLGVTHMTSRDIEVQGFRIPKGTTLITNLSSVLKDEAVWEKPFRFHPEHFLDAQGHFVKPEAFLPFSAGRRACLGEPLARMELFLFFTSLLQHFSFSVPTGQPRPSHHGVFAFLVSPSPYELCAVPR

OCCCBr
inactive: [1] | [2] | [3] | [4] | [5] | [6] | [7] | [8] | [9] | [10] | [11] | [12] | [13] | [14] | [15]

CC(C)(C)C(O)(CCc1ccc(Cl)cc1)Cn1cncn1 (configuration not stated)
active: [17] 6 µM
inactive: [1] | [2] | [3] | [4] | [5] | [6] | [7] | [8] | [9] | [10] | [12] | [13] | [14] | [15] | [16]

CCCCCCCCCCCCCN1CC(C)OC(C)C1 (configuration not stated)
inactive: [1] | [2] | [3] | [4] | [5] | [6] | [7] | [8] | [9] | [10] | [12] | [13] | [14] | [15]

Clc1ccc(C(c2ccc(Cl)cc2)C(Cl)(Cl)Cl)cc1
inactive: [2]
active: [1] 33.1 µM | [3] 19.5 µM | [4] 38.7 µM | [5] 24.8 µM | [6] 28.7 µM | [7] 23.2 µM | [8] 25.5 µM | [9] 30 µM | [10] 38.2 µM | [11] 35.1 µM | [12] 15.5 µM | [13] 17 µM | [14] 12.7 µM | [15] 21.6 µM

Cc1ccc(N)c(N)c1
inactive: [1] | [4] | [5] | [8] | [9] | [12] | [13] | [14] | [15]
active: [2] 20 µM | [3] 11.5 µM | [6] 9.77 µM | [7] 7.11 µM | [10] 4.36 µM

COP(=S)(OC)SCN1C(=O)c2ccccc2C1=O
active: [16] 0.766 µM | [18] 6.97 µM | [17] 4.74 µM
inactive: [1] | [2] | [3] | [4] | [5] | [6] | [7] | [8] | [9] | [10] | [12] | [13] | [14] | [15]

O=C(Oc1ccc(Br)cc1)N1CCN2CCC1CC2
inactive: [2] | [3] | [4] | [5] | [6] | [19] | [7] | [8] | [9] | [10] | [11] | [12] | [13] | [14] | [15]

OCCCl
inactive: [1] | [2] | [3] | [4] | [5] | [6] | [7] | [8] | [9] | [10] | [12] | [13] | [14] | [15]

Nc1ccc(Cc2ccc(N)cc2)cc1
active: [2] 8.34 µM | [10] 13.6 µM | [16] 0.719 µM
inactive: [3] | [4] | [5] | [6] | [19] | [7] | [8] | [9] | [11] | [12] | [13] | [14] | [15]

CC(C)N(Cc1ccccc1)C(=O)C(C)(C)C
inactive: [1] | [2] | [3] | [4] | [5] | [6] | [7] | [8] | [9] | [10] | [12] | [13] | [14] | [15]

Nc1ccc(Cl)cc1N
inactive: [4] | [5] | [7] | [11] | [12] | [13] | [14] | [15]
active: [2] 10 µM | [3] 2.96 µM | [6] 3.62 µM | [19] 6.44 µM | [8] 3.65 µM | [9] 3.7 µM | [10] 8.35 µM

[O-][Cl+]O
inactive: [2] | [3] | [4] | [5] | [6] | [7] | [8] | [9] | [10] | [11] | [12] | [13] | [14] | [15]

CS(=O)(=O)NC(=O)c1cc(Oc2ccc(C(F)(F)F)cc2Cl)ccc1[N+](=O)[O-]
inactive: [2] | [3] | [4] | [5] | [6] | [19] | [7] | [8] | [9] | [10] | [12] | [13] | [14] | [15] | [20]
active: [17] 6.1 µM

N#CC(Br)(Br)C(N)=O
inactive: [2] | [3] | [4] | [5] | [6] | [7] | [8] | [9] | [10] | [11] | [12] | [13] | [14] | [15]

Cn1cc(-c2ccccc2)c(=O)c(-c2cccc(C(F)(F)F)c2)c1
active: [2] 2.7 µM
inactive: [3] | [4] | [5] | [6] | [7] | [8] | [9] | [10] | [12] | [13] | [14] | [15]
